# Measurements as given in PubChem BioAssay (EPA / NIEHS).
# Several values for one entry are separate records, joined by “and”; a condition that tells them apart may be missing. Equal entries are not always repeated. Inconclusive results are not listed. Activity calls are given as the source filed them. Rule for the calls: active = hit-call score of the fitted dose curve at least 0.9, where 1 is the maximum; inconclusive = response in the unintended direction; inactive = score below 0.9.
# How the values were obtained:
# [1] = ACEA_ER_AUC_viability: ACEA Biosciences xCELLigence Real-Time Cell Analysis on Estrogen Receptor Agonism for Viability (AID 2283782);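 note: continuous compound exposure with impedance area under curve over 80 h; hit means loss of impedance signal meaning reduced cell growth or viability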
# Method in brief: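 T-47D; phenol red-free RPMI1640 + 10% CS-FBS; 8 conc., 1:4 serial, max 100 uM final, ≤0.5% DMSO; n = 2; continuous exposure; impedance monitored to 80 h post-dose; AUC vs DMSO.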
# [2] = tested on: turtle Estrogen Receptor (ESR1), gene 101933533; experiment: ATG_trERa_XSP1: Attagene TRANS-FACTORIAL Multi-Species (XSP1) HepG2 Assay for turtle Estrogen Receptor (ESR1) (AID 2283781)
# Method in brief: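 Activity was taken as gain of reporter transcript over DMSO controls. HepG2 cells carrying GAL4-UAS-driven reporters were exposed for 24 h before RNA was extracted and reporter sequences were measured by fluorescence after capillary separation.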
# [3] = ATG_M_06_XSP1: Attagene TRANS-FACTORIAL Multi-Species (XSP1) HepG2 Assay for M06 Transcription Factor (Internal Marker) (AID 2283790)
# Method in brief: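 Transfected HepG2 multi-reporter system treated 24 h in the presence of 3 nM 6-alpha-fluorotestosterone. The M06 internal marker transcript was quantified by RT-PCR with capillary electrophoresis as a background control, and gain of signal was scored versus DMSO.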
# [4] = ATG_M_61_XSP1: Attagene TRANS-FACTORIAL Multi-Species (XSP1) HepG2 Assay for M61 Transcription Factor (Internal Marker) (AID 2283797)
# Method in brief: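 HepG2 cells transiently transfected with multiplexed GAL4-driven reporter units, dosed 24 h with 3 nM 6-alpha-fluorotestosterone present. Reporter mRNA quantified by RT-PCR, 6-FAM labelling, HpaI digestion and capillary electrophoresis; internal-marker background control, gain of signal versus DMSO.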
# [5] = tested on: zebrafish Peroxisome Proliferator-activated Receptor gamma (PPARg), gene 557037; experiment: ATG_zfPPARg_XSP1: Attagene TRANS-FACTORIAL Multi-Species (XSP1) HepG2 Assay for zebrafish Peroxisome Proliferator-activated Receptor gamma (PPARg) (AID 2283801)
# Method in brief: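 HepG2 cells transiently transfected with GAL4-UAS reporter units including a zebrafish PPARg–GAL4 chimera, dosed 24 h with 3 nM 6-alpha-fluorotestosterone present. Reporter mRNA quantified by RT-PCR, FAM labelling, HpaI digestion and capillary electrophoresis; induction versus DMSO.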
# [6] = target: mouse Peroxisome Proliferator-activated Receptor gamma (PPARg), Pparg (gene 19016) (UniProt P37238); experiment: ATG_mPPARg_XSP1: Attagene TRANS-FACTORIAL Multi-Species (XSP1) HepG2 Assay for mouse Peroxisome Proliferator-activated Receptor gamma (PPARg) (AID 2283802)
# Method in brief: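 HepG2 cells transiently transfected with GAL4-UAS reporter units driven by mouse PPARg–GAL4 chimera; 3 nM 6-alpha-fluorotestosterone present. After 24 h dosing, reporter mRNA quantified by RT-PCR, fluorescent labelling and capillary electrophoresis; gain of signal versus DMSO.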
# [7] = target: frog Thyroid hormone Receptor alpha (TRa), thra-a (gene 397942) (UniProt P15204); experiment: ATG_frTRa_XSP1: Attagene TRANS-FACTORIAL Multi-Species (XSP1) HepG2 Assay for frog Thyroid hormone Receptor alpha (TRa) (AID 2283804)
# Method in brief: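 HepG2 cells transiently transfected with frog TRa-GAL4 chimeric reporter units, dosed 24 hr with 3 nM 6-alpha-fluorotestosterone present; reporter mRNA quantified by RT-PCR, fluorescent labelling and capillary electrophoresis, gain of signal versus DMSO.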
# [8] = target: human Thyroid hormone Receptor alpha (TRa), THRA (gene 7067) (UniProt P10827); experiment: ATG_hTRa_XSP1: Attagene TRANS-FACTORIAL Multi-Species (XSP1) HepG2 Assay for human Thyroid hormone Receptor alpha (TRa) (AID 2283805)
# Method in brief: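 HepG2 cells transiently transfected with GAL4-UAS reporter units expressing chimeric NR-Gal4 proteins, dosed 24 hours with 3 nM 6-alpha-fluorotestosterone present. Reporter mRNA measured by RT-PCR and capillary electrophoresis; gain of signal fitted versus DMSO.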
# [9] = target: zebrafish Thyroid Hormone Receptor alpha (TRa), thraa (gene 30670) (UniProt Q98867); experiment: ATG_zfTRa_XSP1: Attagene TRANS-FACTORIAL Multi-Species (XSP1) HepG2 Assay for zebrafish Thyroid Hormone Receptor alpha (TRa) (AID 2283807)
# Method in brief: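 HepG2 cells transiently transfected with GAL4-UAS reporter units including a zebrafish TRa–Gal4 chimera, dosed 24 h with 3 nM 6-alpha-fluorotestosterone present. Reporter mRNA quantified by RT-PCR and capillary electrophoresis; gain versus DMSO.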
# AR (gene 367) [10] = target: AR (gene 367) (UniProt P10275); experiment: ACEA_AR_agonist_80hr: ACEA Biosciences xCELLigence Real-Time Cell Analysis on Androgen Receptor Agonism for Proliferation (AID 2283783);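 note: hits increase impedance growth signal above DMSO baseline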
# Method in brief: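 Androgen-driven proliferation in 22Rv1 cells is tracked as electrical impedance, taken 80 h after continuous exposure to compound (eight concentrations, 1:4 steps, maximum 100 uM final). Activity is fitted in the positive direction with DMSO as baseline.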
# [11] = target: Estrogen receptor beta (Homo sapiens) (UniProt Q92731); experiment: ATG_hERb_XSP1: Attagene TRANS-FACTORIAL Multi-Species (XSP1) HepG2 Assay for human Estrogen Receptor (ESR2) (AID 2283788)
# Method in brief: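 Measured endpoint is transcriptional gain of signal from a GAL4-UAS reporter controlled by chimeric ERβ in HepG2 liver cells. Exposure lasts 24 h alongside 3 nM 6-alpha-fluorotestosterone, with DMSO as negative control.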
# [12] = ATG_M_19_XSP1: Attagene TRANS-FACTORIAL Multi-Species (XSP1) HepG2 Assay for M19 Transcription Factor (Internal Marker) (AID 2283798)
# Method in brief: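 HepG2 cells transiently transfected with multiplexed GAL4-UAS reporter units, dosed 24 h with 3 nM 6-alpha-fluorotestosterone present for partial AR stimulation. Reporter mRNA measured by RT-PCR with capillary electrophoresis; gain-of-signal fitted relative to DMSO.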
# [13] = ATG_M_32_XSP1: Attagene TRANS-FACTORIAL Multi-Species (XSP1) HepG2 Assay for M32 Transcription Factor (Internal Marker) (AID 2283799)
# Method in brief: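 HepG2 cells transiently transfected with multi-species TRANS reporter units, dosed 24 h with 3 nM 6-alpha-fluorotestosterone present. Internal-marker reporter mRNA quantified by RT-PCR and capillary electrophoresis; positive-direction fit versus DMSO.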
# [14] = target: Nuclear receptor subfamily 1 group I member 2 (Mus musculus) (UniProt O54915); experiment: ATG_mPXR_XSP1: Attagene TRANS-FACTORIAL Multi-Species (XSP1) HepG2 Assay for mouse Pregnane X Receptor (PXR) (AID 2283803)
# Method in brief: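 Transiently transfected HepG2 cells expressing a receptor-Gal4 chimera drive a GAL4-UAS reporter; 3 nM 6-alpha-fluorotestosterone included. Reporter mRNA read 24 h post-dose by RT-PCR and capillary electrophoresis; gain of signal relative to DMSO.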
# [15] = tested on: turtle Thyroid Hormone Receptor, alpha (TRa), gene 101949057; experiment: ATG_trTRa_XSP1: Attagene TRANS-FACTORIAL Multi-Species (XSP1) HepG2 Assay for turtle Thyroid Hormone Receptor, alpha (TRa) (AID 2283806)
# Method in brief: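 HepG2 cells transiently transfected with GAL4-UAS reporter units and chimeric receptor-Gal4 constructs, with 3 nM 6-alpha-fluorotestosterone present. Reporter mRNA was quantified 24 h after dosing by RT-PCR, 6-FAM labelling and capillary electrophoresis; gain of signal versus DMSO.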
# AR (gene 367) [16] = target: AR (gene 367) (UniProt P10275); experiment: ACEA_AR_antagonist_80hr: ACEA Biosciences xCELLigence Real-Time Cell Analysis on Androgen Receptor Antagonism for Proliferation (AID 2283787);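 note: 22Rv1 human prostate cancer cells with growth followed by electrical impedance; hits lower the impedance growth signal relative to DMSO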
# Method in brief: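 Growth-kinetic antagonist readout in 22Rv1 cells, taken 80 h after continuous compound exposure. Activity fitted as signal loss relative to DMSO negative control.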
# [17] = STM_H9_NormalizedViability: Cytotoxicity Assessment at 120 hours in the Stemina devTOX quickPredict H9 human embryonic stem cell (hESC)-based Assay (AID 2283784)
# Method in brief: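 Pluripotent H9 cells dosed, fresh medium plus compound q24h → cell layer read by CellTiter-Fluor → RFU blank-corrected, normalized to DMSO 0.1% mean. Loss-of-signal fit, DMSO as baseline.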
# [18] = target: Peroxisome proliferator-activated receptor gamma (Homo sapiens) (UniProt P37231); experiment: ATG_hPPARg_XSP1: Attagene TRANS-FACTORIAL Multi-Species (XSP1) HepG2 Assay for human Peroxisome Proliferator-activated Receptor gamma (PPARg) (AID 2283800)
# Method in brief: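 HepG2 cells transiently transfected with GAL4-UAS reporter units carrying chimeric NR-Gal4 proteins; 3 nM 6-alpha-fluorotestosterone present. After 24 h dosing, reporter mRNA quantified by RT-PCR and capillary electrophoresis; gain of signal relative to DMSO.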
# Sequence of zebrafish Thyroid Hormone Receptor alpha (TRa), thraa (gene 30670) (Q98867 whole entry, looked up, the tested form may be a part): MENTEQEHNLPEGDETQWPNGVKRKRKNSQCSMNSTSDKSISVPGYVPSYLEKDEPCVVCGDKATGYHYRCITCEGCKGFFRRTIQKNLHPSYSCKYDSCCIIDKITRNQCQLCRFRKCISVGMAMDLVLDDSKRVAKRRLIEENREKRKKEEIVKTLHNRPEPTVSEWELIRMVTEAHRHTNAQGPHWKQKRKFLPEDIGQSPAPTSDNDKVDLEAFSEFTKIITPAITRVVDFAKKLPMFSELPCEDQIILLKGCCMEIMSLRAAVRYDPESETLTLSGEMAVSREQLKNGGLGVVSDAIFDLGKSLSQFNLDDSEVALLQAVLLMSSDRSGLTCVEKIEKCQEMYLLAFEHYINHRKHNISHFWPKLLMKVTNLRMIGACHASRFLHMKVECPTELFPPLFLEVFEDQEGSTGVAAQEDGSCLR
# Sequence of AR (gene 367) (P10275 whole entry, looked up): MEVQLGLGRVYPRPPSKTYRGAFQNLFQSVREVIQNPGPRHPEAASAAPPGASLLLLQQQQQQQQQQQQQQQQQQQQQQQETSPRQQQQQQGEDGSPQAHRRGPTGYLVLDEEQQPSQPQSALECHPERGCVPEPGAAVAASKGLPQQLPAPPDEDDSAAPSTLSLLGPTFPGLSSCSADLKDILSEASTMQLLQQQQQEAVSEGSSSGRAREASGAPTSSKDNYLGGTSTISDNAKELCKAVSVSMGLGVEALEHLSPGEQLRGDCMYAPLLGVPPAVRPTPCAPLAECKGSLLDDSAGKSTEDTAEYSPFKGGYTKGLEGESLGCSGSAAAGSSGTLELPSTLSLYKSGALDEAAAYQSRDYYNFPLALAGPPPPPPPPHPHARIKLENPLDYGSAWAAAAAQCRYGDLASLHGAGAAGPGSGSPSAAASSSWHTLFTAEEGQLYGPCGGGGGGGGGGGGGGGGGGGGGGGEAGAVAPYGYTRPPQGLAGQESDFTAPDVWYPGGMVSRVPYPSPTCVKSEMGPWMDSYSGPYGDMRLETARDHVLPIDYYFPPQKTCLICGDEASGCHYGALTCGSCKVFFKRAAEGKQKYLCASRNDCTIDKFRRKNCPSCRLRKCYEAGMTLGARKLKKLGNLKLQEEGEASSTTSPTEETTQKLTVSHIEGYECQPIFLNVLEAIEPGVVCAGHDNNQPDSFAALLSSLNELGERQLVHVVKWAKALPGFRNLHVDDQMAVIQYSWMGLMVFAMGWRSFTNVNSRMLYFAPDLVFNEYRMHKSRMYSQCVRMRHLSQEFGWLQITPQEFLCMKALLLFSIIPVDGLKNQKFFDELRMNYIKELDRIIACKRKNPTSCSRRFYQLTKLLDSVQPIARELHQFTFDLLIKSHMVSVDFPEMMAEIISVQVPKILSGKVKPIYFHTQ
# Sequence of frog Thyroid hormone Receptor alpha (TRa), thra-a (gene 397942) (P15204 whole entry, looked up, the tested form may be a part): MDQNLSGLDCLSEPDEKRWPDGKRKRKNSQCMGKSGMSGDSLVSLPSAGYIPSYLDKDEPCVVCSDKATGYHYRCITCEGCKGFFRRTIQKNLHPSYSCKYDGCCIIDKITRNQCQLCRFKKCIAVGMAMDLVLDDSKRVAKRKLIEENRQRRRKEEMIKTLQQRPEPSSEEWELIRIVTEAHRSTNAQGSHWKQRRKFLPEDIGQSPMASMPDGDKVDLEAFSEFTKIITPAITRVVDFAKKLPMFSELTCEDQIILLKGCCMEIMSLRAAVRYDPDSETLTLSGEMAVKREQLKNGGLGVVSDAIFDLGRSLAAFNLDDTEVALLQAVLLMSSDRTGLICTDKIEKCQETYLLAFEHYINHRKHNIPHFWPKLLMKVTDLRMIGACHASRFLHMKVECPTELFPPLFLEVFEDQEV
# Sequence of mouse Peroxisome Proliferator-activated Receptor gamma (PPARg), Pparg (gene 19016) (P37238 whole entry, looked up, the tested form may be a part): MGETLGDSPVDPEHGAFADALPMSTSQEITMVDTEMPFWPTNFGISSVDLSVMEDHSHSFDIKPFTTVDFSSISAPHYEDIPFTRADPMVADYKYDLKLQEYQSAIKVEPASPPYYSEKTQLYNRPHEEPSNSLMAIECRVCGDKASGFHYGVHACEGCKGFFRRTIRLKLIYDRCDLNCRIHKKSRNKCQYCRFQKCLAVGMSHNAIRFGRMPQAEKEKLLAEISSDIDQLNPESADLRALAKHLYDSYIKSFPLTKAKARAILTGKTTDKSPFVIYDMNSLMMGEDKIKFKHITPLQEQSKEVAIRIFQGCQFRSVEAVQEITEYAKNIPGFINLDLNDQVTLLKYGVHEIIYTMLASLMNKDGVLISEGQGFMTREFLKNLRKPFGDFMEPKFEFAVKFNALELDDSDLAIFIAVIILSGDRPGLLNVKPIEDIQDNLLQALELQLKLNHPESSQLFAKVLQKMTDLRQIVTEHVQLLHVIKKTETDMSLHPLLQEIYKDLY
# Sequence of Nuclear receptor subfamily 1 group I member 2 (Mus musculus) (O54915 whole entry, looked up, the tested form may be a part): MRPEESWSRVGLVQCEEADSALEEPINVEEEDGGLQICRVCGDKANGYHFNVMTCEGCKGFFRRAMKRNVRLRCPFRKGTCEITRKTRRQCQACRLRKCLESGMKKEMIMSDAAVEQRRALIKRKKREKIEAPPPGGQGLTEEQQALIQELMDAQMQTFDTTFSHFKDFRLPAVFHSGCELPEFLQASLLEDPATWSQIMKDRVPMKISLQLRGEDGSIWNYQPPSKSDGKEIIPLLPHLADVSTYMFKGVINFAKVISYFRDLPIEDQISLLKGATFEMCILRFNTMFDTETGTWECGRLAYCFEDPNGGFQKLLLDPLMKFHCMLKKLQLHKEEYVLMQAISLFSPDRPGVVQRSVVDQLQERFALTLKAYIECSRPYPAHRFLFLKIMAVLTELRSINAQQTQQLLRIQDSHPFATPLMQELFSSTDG
# Sequence of human Thyroid hormone Receptor alpha (TRa), THRA (gene 7067) (P10827 whole entry, looked up, the tested form may be a part): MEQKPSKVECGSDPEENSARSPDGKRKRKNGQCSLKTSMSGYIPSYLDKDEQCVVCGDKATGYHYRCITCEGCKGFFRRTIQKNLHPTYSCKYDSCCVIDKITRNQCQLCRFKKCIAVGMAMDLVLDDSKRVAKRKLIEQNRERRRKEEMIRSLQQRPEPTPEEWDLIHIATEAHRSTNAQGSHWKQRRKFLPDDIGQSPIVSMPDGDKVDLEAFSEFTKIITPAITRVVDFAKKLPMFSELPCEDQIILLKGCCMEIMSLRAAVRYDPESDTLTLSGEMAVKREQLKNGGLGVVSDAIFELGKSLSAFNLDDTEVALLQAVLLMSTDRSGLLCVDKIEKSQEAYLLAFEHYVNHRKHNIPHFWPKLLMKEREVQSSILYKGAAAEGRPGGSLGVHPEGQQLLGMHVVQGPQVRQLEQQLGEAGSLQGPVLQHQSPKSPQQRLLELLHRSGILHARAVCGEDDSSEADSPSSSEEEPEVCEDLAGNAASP
# Sequence of Estrogen receptor beta (Homo sapiens) (Q92731 whole entry, looked up, the tested form may be a part): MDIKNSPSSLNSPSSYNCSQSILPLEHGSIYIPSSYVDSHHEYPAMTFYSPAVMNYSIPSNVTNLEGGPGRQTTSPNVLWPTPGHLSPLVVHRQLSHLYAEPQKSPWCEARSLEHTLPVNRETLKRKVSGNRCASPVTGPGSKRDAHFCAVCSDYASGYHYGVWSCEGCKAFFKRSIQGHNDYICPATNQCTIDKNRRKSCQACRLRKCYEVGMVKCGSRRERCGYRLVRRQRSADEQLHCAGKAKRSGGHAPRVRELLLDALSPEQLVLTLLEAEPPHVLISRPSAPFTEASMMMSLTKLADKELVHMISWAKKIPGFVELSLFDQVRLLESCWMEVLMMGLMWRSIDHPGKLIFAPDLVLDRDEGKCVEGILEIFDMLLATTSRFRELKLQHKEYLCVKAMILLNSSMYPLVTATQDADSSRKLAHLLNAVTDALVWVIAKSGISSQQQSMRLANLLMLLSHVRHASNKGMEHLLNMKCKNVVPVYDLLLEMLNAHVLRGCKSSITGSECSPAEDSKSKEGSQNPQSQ
# Sequence of Peroxisome proliferator-activated receptor gamma (Homo sapiens) (P37231 whole entry, looked up, the tested form may be a part): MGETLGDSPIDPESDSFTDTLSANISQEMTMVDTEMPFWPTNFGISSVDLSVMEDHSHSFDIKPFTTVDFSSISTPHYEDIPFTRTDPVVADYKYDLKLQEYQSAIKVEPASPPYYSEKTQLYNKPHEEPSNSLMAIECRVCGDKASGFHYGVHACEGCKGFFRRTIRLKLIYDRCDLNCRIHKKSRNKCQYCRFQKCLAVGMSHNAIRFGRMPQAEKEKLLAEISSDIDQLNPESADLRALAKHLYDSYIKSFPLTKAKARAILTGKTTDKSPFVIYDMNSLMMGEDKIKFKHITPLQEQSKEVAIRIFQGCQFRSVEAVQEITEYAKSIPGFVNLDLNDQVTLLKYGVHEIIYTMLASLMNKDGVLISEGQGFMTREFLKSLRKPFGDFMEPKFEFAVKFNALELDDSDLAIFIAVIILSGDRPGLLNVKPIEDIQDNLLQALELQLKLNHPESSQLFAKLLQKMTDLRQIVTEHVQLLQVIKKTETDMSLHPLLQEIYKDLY
smiles,measurement,setting,value
COc1cc2c(cc1OC)[C@@]13CCN4CC5=CCO[C@H]6CC(=O)N2[C@H]1[C@H]6[C@H]5C[C@H]43,outcome,[1],inactive
CCc1ccccc1N,outcome,[1],inactive
COc1ccc(C=O)cc1,outcome,[1],inactive
COC[C@H](C)N(C(=O)CCl)c1c(C)csc1C,outcome,[1],inactive
C(=NC1CCCCC1)=NC1CCCCC1,AC50,[1],28.6 µM (active)
COP(=S)(OC)Oc1c(Cl)cc(C)cc1Cl,outcome,[1],inactive
CC(C)CCCCCCOC(=O)c1ccccc1C(=O)OCCCCCCC(C)C,AC50,[1],40.9 µM (active)
COP(=S)(OC)Oc1cc(Cl)c(Cl)cc1Cl,AC50,[1],88 µM (active)
CCOC(=O)CP(=O)(OCC)OCC,AC50,[1],36.8 µM (active)
ClC(Cl)=C(Cl)C(Cl)=C(Cl)Cl,outcome,[1],inactive
CCOP(=S)(OCC)Oc1ccc(S(C)=O)cc1 (centres undefined),outcome,[1],inactive
CC(C)(C)c1cc(O)ccc1O,AC50,[2],8.26 µM (active)
same,AC50,[1],9.53 µM (active)
same,outcome,[3],inactive
same,outcome,[4],inactive
same,outcome,[5],inactive
same,AC50,[6],14.9 µM (active)
same,outcome,[7],inactive
same,outcome,[8],inactive
same,outcome,[9],inactive
CCCCCCCCCl,outcome,[1],inactive
CC(C)(C)CC(C)(C)c1ccc(O)cc1,AC50,[2],2.15 µM (active)
same,AC50,[1],21.2 µM (active) and 21.4 µM (active) and 21.5 µM (active)
same,outcome,AR (gene 367) [10],inactive
same,AC50,[11],2.74 µM (active)
same,outcome,[3],inactive
same,outcome,[4],inactive
same,outcome,[12],inactive
same,outcome,[13],inactive
same,outcome,[5],inactive
same,outcome,[14],inactive
same,outcome,[7],inactive
same,outcome,[15],inactive
same,outcome,[9],inactive
O=C(Cl)c1ccc(Cl)cc1,outcome,[1],inactive
CCSC(C)CC1CC(=O)C(C(CC)=NOC/C=C/Cl)=C(O)C1 (centres undefined),outcome,[1],inactive
CCOP(OCC)OCC,outcome,[1],inactive
CC(C)=C[C@@H]1[C@@H](C(=O)OCc2coc(Cc3ccccc3)c2)C1(C)C,outcome,[1],inactive
COc1ccc(OC)c(C=O)c1,AC50,[1],50 µM (active)
C[C@H]1CCCC(=O)CCC/C=C/c2cc(O)cc(O)c2C(=O)O1,outcome,AR (gene 367) [10],inactive
same,AC50,AR (gene 367) [16],13.9 µM (active)
CCN1CCC2(CC1)COc1cc3c(cc12)N(C(=O)c1ccc(-c2ccc(-c4nnc(C)o4)cc2C)cc1)CC3,AC50,[1],8.01 µM (active)
same,outcome,AR (gene 367) [10],inactive
same,AC50,[17],8.14 µM (active)
same,AC50,AR (gene 367) [16],8.66 µM (active)
COP(=O)(OC)O/C(=C\Cl)c1cc(Cl)c(Cl)cc1Cl,AC50,[1],58.1 µM (active)
same,outcome,AR (gene 367) [16],inactive
same,outcome,[3],inactive
same,outcome,[4],inactive
same,AC50,[18],14 µM (active)
same,outcome,[5],inactive
same,AC50,[6],32.3 µM (active)
same,AC50,[14],30.3 µM (active)
same,outcome,[9],inactive
